Screening results: PubChem, Broad Institute
Not all results are given here.
aSyn 5UTR act: Activators via SNCA 5'UTR binding, MLPCN; AID 1814, 2009; activity score, % (tested at 7.5 µM), hits read low; alpha-synuclein 5'UTR reporter, activators screen; hit rate 7.1% among 300,000; in the data active means activity score below about -60%
Starred values were filed as active, the others as inactive.

SMILES	aSyn 5UTR act
O=C(Nc1nc2ccc(Cl)cc2s1)c1cccc(N2C(=O)CCC2=O)c1	-78.1*
C=CCSc1n[nH]c(-c2ccc(OCCC)cc2)n1	-164.3*
O=C(Nc1ccccc1)c1ccc(F)cc1F	-107.9*
Cn1c(-c2ccccc2)cnc1NCc1cc(Cl)ccc1O	-66.5*
CC(=O)c1ccc(NC(=O)CNCc2cccs2)cc1	-134.0*
CC(C)(C)c1ccc(CSc2nc(N)cc(=O)[nH]2)cc1	-79.3*
COc1ccc(Nc2nc(C)cc(C)n2)cc1Cl	-114.2*
Cc1ccsc1/C=N/NC(=S)NCCc1ccccc1	-108.0*
Cc1cccc(Nc2cc(C)c3c(O)cccc3n2)c1C	-100.6*
COC(=O)c1ccc(N2OC3(C)C=CC2CC3)cc1 (stereo not given)	-88.5*
Cc1ccc(NC(=O)c2noc3c2CCCCC3)cc1	-117.2*
NNc1nc(-c2ccccc2)nc2sc3c(c12)CCCC3	-65.4*
COc1cccc(NC(=O)c2ccccc2Br)c1	-105.7*
Cn1ncc(Oc2ccc([N+](=O)[O-])cc2)c(Cl)c1=O	-65.8*
CC1CCc2sc(C(=O)Nc3ccc(C(N)=O)cc3)cc2C1 (stereo not given)	-119.4*
c1ccc(Oc2nc(-c3ccccn3)nc3ccccc23)cc1	-63.7*
CCn1nc(C(=O)Nc2ccc(C)c(C)c2)c(Cl)c1Cl	-91.2*
Cc1ccc(NC(=O)Nc2cc(S(C)(=O)=O)ccc2Cl)cc1	-77.0*
Cc1cc(C)nc(NC(=O)/C=C/c2cccs2)c1	-155.3*
CC(=O)c1c(C)[nH]c(C(=O)Nc2ccc(C)cc2Br)c1C	-131.1*
O=C(N/N=C/c1cn(Cc2cccc(F)c2)c2ccccc12)c1cc(O)cc(O)c1	59.2
COc1ccc(Nc2nc(C)c3ccccc3n2)cc1	-110.7*
CC1c2cc3c(cc2CCN1C(=O)c1cccc(F)c1)OCCCO3 (stereo not given)	-69.4*
COCCCNC(=O)CCC(=O)Nc1ccc2nc(N3CCOCC3)cc(C)c2c1	-86.0*
O=C1C(Cl)=C(Nc2ccccc2O)C(=O)N1c1ccccc1	-93.5*
SMILES	aSyn 5UTR act
Cc1ccc(N2C(=O)c3cccc4c(N)ccc(c34)C2=O)c2cccnc12	99.8
CC(C)C(=O)NCCc1nc(-c2ccc(Cl)cc2)no1	-98.7*
COc1cccc(C(=O)Oc2c(CN3CCOCC3)cc(Cl)c3cccnc23)c1	88.7
COc1cc2c(cc1NC(=O)COC(=O)[C@@H](NC(=O)c1ccccc1F)C(C)C)oc1ccccc12	-85.0*
COc1ccccc1C(=O)Nc1nnc(CCc2ccccc2)s1	-213.2*
CC(=O)c1ccc(NC(=O)Nc2ccc3c(c2)nc(C)n3C)cc1	-147.8*
Cc1ccc(/C=C/C(=O)N2CCc3ccccc32)o1	-204.2*
Cc1ccc2nc(-c3ccccc3)cn2c1	120.4
O=C(N/N=C/c1ccccn1)c1ccc(N/N=C/c2ccccn2)cc1	-132.4*
O=C1Nc2ccccc2S/C1=C/c1cccs1	-67.7*
COc1ccccc1/C=N\Nc1ccccc1[N+](=O)[O-]	-91.5*
COc1ccc(C(=O)n2c(-c3ccco3)nc3ccccc32)cc1	-100.5*
CC1C(=O)C(C)C(c2ccc(Cl)cc2)NC1c1ccc(Cl)cc1 (stereo not given)	68.5
CCc1cc(C(=O)NNC(=S)NC2CCCCC2)cs1	-87.2*
COc1ccc(C(NC(=O)c2cccnc2)c2cc(Cl)c3cccnc3c2O)cc1OC (stereo not given)	75.9
O=C(Nc1ccc(Cl)cc1)c1cccs1	-146.4*
Brc1ccc2c(c1)OCCOCCOc1cc(Br)ccc1OCCOCCOCCO2	72.7
C=CCNc1nc(-c2ccc(Cl)cc2)cs1	-238.3*
CC(C)(C)C(=O)Nc1nc2cc3c(cc2s1)OCO3	-144.3*
CC(=O)Nc1ccc(SCCCC(=O)c2ccccc2)cc1	-160.6*
Cc1sc(NC(=O)c2ccc(Cl)s2)c(C(N)=O)c1C	-284.4*
COc1ccc(-c2cc3nc4ccccc4n3c(N)c2C#N)cc1	-128.1*
COc1cccc(C=Nc2ccccc2C(=O)Nc2ccccc2)c1O	-70.9*
CC(C)(O)C#Cc1ccc(C(=O)NCc2ccccc2F)cc1	-66.1*
COCCN(CC(=O)NC1CCCCC1)C(=O)/C=C/C(=O)c1ccc(OC)cc1O	78.8
SMILES	aSyn 5UTR act
CC(C)(C)Nc1nc(-c2ccc3c(c2)CCN3C(=O)C2CC2)cs1	-80.4*
CCCOc1cccc(-c2cc(C(=O)NNC(=S)NCC)c3ccccc3n2)c1	-114.2*
Oc1ccc(Cl)cc1-c1cc(-c2ccccc2Cl)[nH]n1	-158.3*
CCn1c(-c2cc(-c3ccc(OC(C)C)cc3)nc3ccccc23)n[nH]c1=S	-104.0*
Cc1cc2nc(-c3ccc(SCc4ccccc4C#N)nc3)[nH]c2cc1C	-78.0*
N#C/C(=C\c1ccc(F)cc1)c1nc(-c2ccco2)cs1	-166.9*
O=C(Cn1ncc(N2CCOCC2)c(Cl)c1=O)c1ccc(Cl)cc1	-105.3*
Cc1ccc(NC(=O)Nc2cnc3ccccc3c2)cc1	-144.3*
Cc1sc(=NC(=O)c2ccco2)n(C)c1-c1ccc(Cl)cc1	-101.3*
Oc1sc(C=Nc2ccc(F)cc2)c2ccccc12	-227.2*
Cc1oc2c(c1C(=O)O)C(=O)c1ccccc1C2=O	-62.0*
[O-]/C(=C(\C(=S)Nc1ccc(SC(F)F)cc1)[n+]1cccc(CO)c1)c1ccc(Cl)s1	-70.6*
O=C(NCC1COc2ccccc2O1)c1cccs1 (stereo not given)	-64.4*
Cn1c2ccccc2c(=O)c2ccc(C#Cc3ccccn3)cc21	-137.2*
CC(C)(C)c1ccc(OCc2ccc(C(=O)N/N=C/c3ccc([N+](=O)[O-])cc3)o2)cc1	-137.7*
COc1ccc(C(=O)N2CCc3ccccc32)cc1	-88.8*
CCCC(=O)Nc1nc2ccc(C(=O)OCC)cc2s1	-135.8*
COc1ccc(OC)c(Cc2nnc(CCC(=O)NC3CCCCCCC3)o2)c1	-118.2*
Cc1nnc2sc(-c3ccc(N(C)C)cc3)nn2c1=O	-76.3*
COc1cc(C2=NOC(C(=O)Nc3ccc4c(c3)OCO4)C2)cc(OC)c1OC (stereo not given)	-64.4*
Cc1ccc(C(=O)n2nc(-c3ccccc3)nc2NCc2ccco2)cc1	-67.7*
CC(C)(C)NC(=O)CCCSc1nc2ccccc2s1	-133.0*
Cc1ccc(C(=O)c2sc3nc4c(cc3c2N)CCC4)cc1	-132.4*
COc1cc(/C=N/N2CCOCC2)ccc1OCc1ccccc1	-107.4*
Cc1ccc(-c2nc(-c3ccccn3)no2)cc1	99.3
SMILES	aSyn 5UTR act
COC(=O)c1ccc(CSc2nc3ccccc3s2)o1	-83.2*
COc1ccc(-c2cn3cc(C(=O)NN)ccc3n2)cc1	-91.5*
COc1ccc(CNc2ncccc2[N+](=O)[O-])cc1	-79.5*
Cc1cccc(N=Nc2cn[nH]c2-c2ccco2)c1	-124.5*
Oc1[nH]c2ccccc2c1/C=N/c1nccs1	-144.6*
Cc1cc2n(n1)C(c1ccc(N(C)C)cc1)Nc1ccccc1-2 (stereo not given)	-155.9*
Cc1ccc(C(=O)NCCOc2ccc(Cl)cc2)cc1	-88.3*
c1ccc2c(c1)Cn1nc(Cc3nc4c(s3)CCCC4)nc1-2	-79.3*
COc1nc(C)ccc1-c1noc(-c2ccncc2)n1	-124.9*
CSc1nc2ncc(-c3ccsc3)c(N)n2n1	-62.1*
CCOC(=O)c1ccc2c(c1)nc(-c1ccccn1)n2CC	-133.8*
O=C(Nc1ccc2nccnc2c1)Nc1ccccc1Cl	-89.9*
Cc1ccc(OCc2nc(-c3cccnc3)no2)cc1C	-124.9*
CN(C)/C=C/c1oc2ccc(O)cc2c1[N+](=O)[O-]	-85.6*
CCOC(=O)c1cccc(NC(=O)c2ccco2)c1	-76.8*
O=Cc1ccc(-c2nc3ccccc3s2)o1	-98.3*
CCOc1ccc(-c2ccc(SCC(=O)NC3CCCCC3)nn2)cc1	-68.9*
